BAZ2B inh – inhibitors of human BAZ2B bromodomain | AlphaScreen BAZ2B-H3K14Ac peptide displacement | Potency, µM (top dose mostly 114 µM), for inactives: at the top dose activity change, negative = inhibition, usual class: inhibitors | hit rate 4.4% among 360,000; further: on the % scale 0 is the no-effect control and ±100 the full control effect; nearly all actives have a fitted effect of over 60% in size
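Compounds, titrated to a top concentration of 110 uM, were incubated 30 min at room temperature with preformed BAZ2B/acetyl-K14 H3 peptide complex (50 nM each). Proximity signal was measured by AlphaScreen after 20 min with beads.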
HP1b chromo inh – HP1-beta chromodomain-methylated histone interaction inhibition. P83916. AlphaScreen HP1-beta / biotin-H3K9me3 peptide binding. Potency, µM (titrated, usually from 114 µM), for the others: at the top dose activity change, negative = inhibition, hits mostly inhibitors. hit rate 0.56% among 390,000. AID 540317; further: nearly all actives have a fitted effect of over 70% in size
Target sequence (P83916 whole entry, looked up): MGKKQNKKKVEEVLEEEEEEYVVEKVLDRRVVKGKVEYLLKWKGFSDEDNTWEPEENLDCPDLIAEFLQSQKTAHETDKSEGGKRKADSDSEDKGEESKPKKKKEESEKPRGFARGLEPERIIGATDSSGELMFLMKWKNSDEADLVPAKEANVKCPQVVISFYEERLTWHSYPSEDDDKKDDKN
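Compound inhibition of the preformed complex between 50 nM HP1-beta and 50 nM biotinylated H3K9me3 peptide was read by AlphaScreen. Buffer was PBS pH 7.4 with 0.01% Tween-20. Incubations ran 30 min at room temperature, with 10 ug/mL donor/acceptor beads.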
JMJD2A Tudor – blocks the human JMJD2A Tudor domain; O75164; Potency, µM (doses to about 114 µM), inactives show at the top dose activity change, negative = inhibition, hits mostly inhibitors; AlphaScreen JMJD2A-Tudor / H3K4me3 peptide binding; hit rate 4.4% among 390,000; further: on the % scale 0 is the no-effect control and ±100 the full control effect; nearly all actives have a fitted effect of over 50% in size
G9a inh – inhibitors of human histone lysine methyltransferase G9a. G9a H3K9 monomethylation, AlphaScreen, 2 h. Potency, µM (highest dose often 102 µM), without a hit: at the top dose activity, negative = inhibition, hits mostly inhibitors. hit rate 8.8% among 350,000; further: on the % scale 0 is the no-effect control and ±100 the full control effect; nearly all actives have a fitted effect of over 75% in size
Target sequence (Q96KQ7 913-1193 limits assumed): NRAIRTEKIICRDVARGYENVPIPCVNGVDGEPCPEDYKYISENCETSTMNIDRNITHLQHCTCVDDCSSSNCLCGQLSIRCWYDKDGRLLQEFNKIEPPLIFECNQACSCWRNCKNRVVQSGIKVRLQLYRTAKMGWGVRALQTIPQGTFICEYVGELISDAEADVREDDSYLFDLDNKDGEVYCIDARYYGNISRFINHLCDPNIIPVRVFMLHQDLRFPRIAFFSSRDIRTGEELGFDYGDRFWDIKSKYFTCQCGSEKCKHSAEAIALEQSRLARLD
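Methyltransferase reactions run at room temperature for 2 h (20 nM enzyme, 500 nM biotin-H3K9 peptide, 20 uM SAM) after a 15 min compound preincubation; product detected by AlphaScreen beads and anti-H3K9me1 antibody.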
Sfp PPTase inh – Sfp phosphopantetheinyl transferase inhibition | AID 1490 | Biochemical Sfp PPTase activity, qHTS | Potency, µM, for the others: largest response in the series, negative = inhibition, most hits filed as inhibitors | hit rate 3.5% among 310,000 | Q9F4F7;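 further: the enzyme is Sfp with the accession as filed and its product quenches rhodamine fluorescence; 0% = enzyme reaction without inhibitor and -100% = no enzyme wells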
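Sfp 15 nM + cpd, 15 min RT; start w/ rhodamine-CoA 5 uM, BHQ-2-YbbR 12.5 uM (final); 50 mM Hepes pH 7.6, 10 mM MgCl2, 0.01% NP-40, 0.01% BSA; read 525/598 nm at 0 and 30 min.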
PLK1 PBD block – blocks phosphopeptide binding to human PLK1 polo-box domain; hit rate 2.8% among 360,000; AID 720504; Plk1 PBD binding of FITC phosphopeptide, fluorescence polarization; P53350; Potency, µM, for inactives: max response, negative = inhibition, actives largely listed as inhibitors; further: series mostly up to about 57 µM; on the % scale 0 is the no-effect control and ±100 the full control effect; nearly all actives have a fitted effect of over 65% in size
Numbers without * were called inactive; u = inconclusive; x = not tested or not shown; [ ] = remark or other dose. The list is not random: actives were taken first. Their share in the collection is about 12%. The call rests on the fitted dose curve; in most records, active means well fitted curve in the direction sought with a large enough effect; inconclusive means small, poorly fitted or top-dose-only effect, or another doubt; inactive means no such curve, though single readings can be large; an effect the other way counts as inactive or inconclusive. Potency means the concentration at half of the fitted maximal effect.

SMILES | BAZ2B inh | HP1b chromo inh | JMJD2A Tudor | G9a inh | Sfp PPTase inh | PLK1 PBD block
Clc1ccccc1-c1nc(NC2CCNCC2)c2ccccc2n1 | x | x | x | 3%[0.501 µM] | 26% | x
Cc1c(/C=N/NC(=O)CNc2ccccc2)c2ccccn2c1C(=O)c1ccccc1 | -22% | -17% | u | 40µM* | 1% | -14%
O=c1c2ccccc2nc2oc3ccccc3n12 | 5% | -10% | -13% | 25µM* | u | u
CN(C)c1ccc(/C=C2\CCC/C(=C\c3ccccc3)C2=O)cc1 | u | -16% | u | 3.5µM* | u | -11%
O=C(NCc1ccco1)/C(=C/c1ccccc1)NC(=O)c1ccco1 | 3% | 2% | -10% | -6%[59 µM] | 15% | -8%
COc1ccc(/C(O)=C2\C(=O)C(=O)N(CCN(C)C)C2c2cccc(OC)c2OC)cc1Cl (stereo not drawn) | u | 3% | u | 45µM* | -2% | u
O=C1C=C(Nc2ccccc2C(=O)O)c2ccccc2C1=O | 35µM* | 16µM* | 22µM* | x | -8% | 11µM*
CC(=O)NC(c1cccs1)c1cc(Cl)c2ccccc2c1O (stereo not drawn) | -3% | 12% | -27% | 3%[0.501 µM] | x | x
Cc1cccc(C)c1Nc1c(-c2ccccn2)nc2ccc(Cl)cn12 | u | 8% | u | 24%[59 µM] | x | x
COc1ccc(C(=O)N2CCC3(CC2)CCN(c2ncccn2)CC3)cc1 | x | x | x | -5%[12.7 µM] | 22% | x
Nc1sc(-c2ccccc2)cc1-c1n[nH]c(=S)n1C1CCCCC1 | -4% | 35% | -16% | 4%[59 µM] | -4% | 1%
CC(C)N1C(=O)CC(Nc2cccc3cccc(N)c23)C1=O (stereo not drawn) | u | -23% | u | 45µM* | -11% | u
COc1ccccc1CN1CCC(CNC(=O)c2cnn(-c3ccc(Cl)cc3)c2C2CCN(C(=O)OC(C)(C)C)CC2)CC1 | 3%[57.1 µM] | 25% | -31% | -27%[59 µM] | x | x
CCOc1ccccc1NC(=O)CSc1nnc(-c2ccco2)n1Cc1ccco1 | u | 7% | -34% | 18µM* | -11% | -10%
CCCCN(C)CCCNC(=O)c1ccc(N2CCCC2=O)cc1 | -2% | 30% | 15% | 31%[0.501 µM] | 23% | -1%
CCc1nnc(NC(=O)CN2CCN(c3ccccc3F)CC2)s1 | -36% | 45% | -30% | 50µM* | -1% | -30%
O=C(NCCc1ccc(Cl)cc1)c1nc(-c2cccc(F)c2)n2c1CCCCC2 | 11µM* | -23% | 22µM* | 25µM* | x | x
Cc1oc2c(Cl)c(Cl)c(O)c(CN(C)C)c2c1C(=O)c1ccc(Cl)cc1 | 45µM* | -5% | u | u | -28% | 0%
CCOC(=O)C1CCN(S(=O)(=O)c2nc3nc(C)cc(C)n3n2)CC1 | 1% | -16% | -18%[11.4 µM] | 2%[12.7 µM] | 14% | 30µM*
Cc1ccc(NC(=O)/C(=C/c2ccco2)c2ccccc2)c(C)c1 | u | -18% | -14% | 50µM* | -10% | -1%
CCOc1ccccc1NS(=O)(=O)c1ccc2c(c1)oc(=O)n2C | -14% | 41% | 3% | -23%[59 µM] | x | x
Cc1ccc(S(=O)(=O)N(C#N)c2nc(C)cc(C)n2)cc1 | u | 56% | -14% | 45µM* | 5% | 1%
CC1CC1c1ccc(/C=C(\C#N)C(=O)Nc2ccc(Cl)cc2Cl)o1 (stereo not drawn) | -11% | 28% | -16% | -5%[59 µM] | 56µM* | 3%
O=c1c2ccccc2nc2n1CCS2 | -5% | 35% | -2% | 16% | 10% | -2%
Cn1ccnc1C(O)c1ccco1 (stereo not drawn) | 4% | -7% | 56µM* | u | u | -6%
SMILES | BAZ2B inh | HP1b chromo inh | JMJD2A Tudor | G9a inh | Sfp PPTase inh | PLK1 PBD block
O=C(Nc1ccc(C(=O)OCc2cc(=O)n3c4c(sc3n2)CCCC4)cc1)c1ccc(F)cc1 | -11% | 31% | 1% | -3%[12.7 µM] | x | x
Cc1ccc(-c2ccccc2)n1-c1cccc(C(=O)O)c1 | -35% | -6% | u | 50µM* | -20% | -12%
Cc1ccsc1/C=N/N1CCN(C2c3ccccc3-c3ccccc32)CC1 | u | -31% | u | 33%[0.501 µM] | 7% | -5%
CCn1c(O)c(N=NC2=NC(=O)CS2)c2ccccc21 | 50µM* | -6% | u | 2%[0.0925 µM] | -29% | -12%
CCCc1nc2ccc(Cl)cn2c1Cc1ccc(C)cc1 | x | x | x | x | x | 0%
CCn1c(=O)c2cc(C(=O)N3CCN(c4cccc(Cl)c4)CC3)sc2c2ccccc21 | -19% | 28% | -18% | u | x | x
C=C[C@@H](C1=CC(=O)C(OC)=C(OC)C1=O)c1ccccc1 | x | x | x | x | 11µM* | x
CCC[C@H]1C[C@H](C(=O)NC(C(C)Cl)C2O[C@@H](SC)C(OP(=O)(O)O)[C@@H](O)[C@@H]2O)N(C)C1 (stereo partly drawn) | x | x | x | x | -12% | x
NC(=O)c1sc2nc(-c3cccnc3)ccc2c1N | -28% | 35% | -17% | 10µM* | u | -13%
CCc1nn(C(C)C(=O)N2CCN(c3cccc(C(F)(F)F)c3)CC2)c(=O)c2cc3occc3n12 (stereo not drawn) | u | 9% | u | -30%[59 µM] | x | x
Cc1nc2c(O)cccc2cc1CO | -37% | 6% | 4.5µM* | 10µM* | 71µM* | 0%
CSC(=S)NN=C(C)c1cccc(C)n1 | x | -25% | 5µM* | x | x | -4%
CN(C)C(=O)c1ccc(NC(=O)COc2cccc3c2OC(C)(C)C3)cc1 | -2% | 14% | -18% | -15% | x | 6%
CCOc1ccc(-n2c(C)cc(C(=O)NS(=O)(=O)c3ccc(C)cc3)c2C)cc1 | 4% | -4% | -28% | u | 3% | -8%
COC(=O)c1ccccc1Oc1cc(C(F)(F)F)nc(-c2ccccn2)n1 | x | -4% | -7% | x | x | -1%
CC(=O)NC12CC3CC(C1)CC(C(=O)Nc1nc4ccc(F)cc4s1)(C3)C2 | -25% | 35% | -33% | u | -14% | -16%
CC(=O)NC(c1ccc(C(C)C)cc1)c1ccc2cccnc2c1O (stereo not drawn) | u | 35% | 56µM* | 20% | 6% | -17%
O=C1C(=O)N(c2cccc(Cl)c2)C(c2ccccc2[N+](=O)[O-])/C1=C(\O)c1ccccc1 (stereo not drawn) | 79µM* | -8% | u | 28µM* | 22µM* | u
CC1(C)Cc2ccccc2C(N/N=C/c2cccc(F)c2)=N1 | -7%[57.1 µM] | 58% | u | 40µM* | 8% | u
CCSc1nc2ccc(N3C(=O)C4C5C=CC(C5)C4C3=O)cc2s1 (stereo not drawn) | 3% | -4% | -13%[57.1 µM] | 11µM* | 4% | u
COc1ccc2c(c1)C(=O)C(=O)N2 | u | 31% | -2%[57.1 µM] | -10%[59 µM] | -10% | -23%

Assay outcomes deposited in PubChem BioAssay by National Center for Advancing Translational Sciences (NCATS).
